Screens deposited in PubChem BioAssay by Broad Institute.
Hits are enriched below; roughly 6.7% of the tested compounds scored in any of these assays.
T cruzi growth – inhibitors of T. cruzi proliferation; AID 624255; T. cruzi beta-gal in NIH3T3, GalScreen luminescence, 90 h; actives 5.9% (n = 77,000); inhibition, % at 8.34 µM;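 active = mean inhibition above about 93%, with at least 55% of replicates each passing it, limit read from the data, passing the limit was not always enough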
C diff growth – C. difficile growth inhibition; Clostridium difficile clinical isolate growth, OD600, 24 h; stronger effect = lower value; actives 0.25% (n = 86,000); growth activity, negative = inhibition, % at 16 µg/mL (by protocol);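 active = mean growth activity at or below -80% and every replicate also at or below -80%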;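 note: 0% = DMSO wells and -100% = levofloxacin 16 µg/mL wells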
Pf Dd2 growth – blocks growth of Plasmodium falciparum Dd2 parasites. actives 2.3% (n = 94,000). P. falciparum Dd2 growth, SYBR Green, 72 h; stronger effect = lower value. activity change, % at 10 µM. AID 1159554; in the data active = activity change below about -80%
* marks the source's active call; other numbers are inactive results; · = no result shown.

SMILES	T cruzi growth	C diff growth	Pf Dd2 growth
C[C@@H]1CCCCO[C@H](CN(C)C(=O)Nc2cccc3ccccc23)[C@H](C)CN([C@@H](C)CO)C(=O)c2cc(NC(=O)Nc3ccc4c(c3)OCO4)ccc2O1	49.1	6.8	-82.8*
CN1C(=O)c2cc(NC(=O)C3CCCCC3)ccc2OC[C@@H]2O[C@H](CC(=O)NCC3CCCCC3)CC[C@H]21	·	-10.0	-56.7
C[C@H](CO)N1C[C@H](C)[C@H](CN(C)Cc2ccc(C(=O)Nc3ccccc3N)cc2)Oc2ccc(NC(=O)Nc3ccc(C(F)(F)F)cc3)cc2C1=O	·	40.4	-80.3*
COc1ccccc1CN1C[C@@H]2N[C@H](C1)C2c1ccc(/C=C/c2ccccc2)cc1 (stereo partly specified)	·	-90.2*	-4.8
C[C@@H]1CN([C@@H](C)CO)S(=O)(=O)c2ccc(C#CCN(C)C)cc2O[C@@H]1CN(C)C(=O)C1CCC1	94.0	-0.5	1.7
O=C(C[C@@H]1C[C@H]2c3cc(NC(=O)NC4CCCC4)ccc3O[C@H]2[C@@H](CO)O1)NCc1ccc(Cl)cc1	35.8	-2.6	3.6
O=C(C[C@H]1CC[C@H]2[C@@H](COC[C@H](O)CN2Cc2ccccc2)O1)NCc1ccccc1Cl	34.6	·	-11.7
CC(=O)Nc1ccc2c(c1)C(=O)N(C)[C@H]1CC[C@H](CC(=O)NCC3CCCCC3)O[C@H]1CO2	33.5	1.6	-11.1
CO[C@@H]1CN(C)C(=O)c2cc(NC(=O)c3ccno3)ccc2OC[C@H](C)N(S(C)(=O)=O)C[C@@H]1C	·	4.0	10.6
CCCC#Cc1ccc2c(c1)O[C@H](CN(C)S(=O)(=O)c1cccc(OC)c1)[C@H](C)CN([C@@H](C)CO)S2(=O)=O	·	·	-19.9
CCCNC(=O)N1[C@H](C#N)[C@@H](c2ccc(-c3cccnc3)cc2)[C@@H]1CO	55.8	0.6	-5.0
COCC(=O)Nc1ccc2c(c1)C(=O)N(C)C[C@@H](OC)[C@@H](C)CN(CCC(F)(F)F)[C@@H](C)CO2	9.2	·	41.5
COc1ccccc1C#Cc1ccc2c(c1)O[C@@H](CN(C)Cc1cncnc1)[C@@H](C)CN([C@@H](C)CO)S2(=O)=O	66.8	-5.3	-63.8
CCCNC(=O)N1CC2(CN(C(=O)C3CC3)C2)c2c([nH]c3cc(OC)ccc23)[C@@H]1CO	·	-0.2	39.5
C[C@H]1CN([C@@H](C)CO)C(=O)c2cc(C3=CCCC3)cnc2O[C@H]1CN(C)Cc1cccc(F)c1	91.7	-0.1	9.4
C[C@H](CO)N1C[C@H](C)[C@H](CN(C)S(=O)(=O)c2ccc(C#N)cc2)Oc2ncc(-c3cc4ccccc4o3)cc2C1=O	59.7	·	-17.8
C[C@@H]1CN([C@@H](C)CO)C(=O)c2cc(NC(=O)Nc3ccccc3)ccc2O[C@@H]1CN(C)Cc1ccc(C(=O)Nc2ccccc2N)cc1	47.7	0.8	-83.5*
CCC(=O)N1[C@H](CO)[C@H](c2ccc(C3=CCCCC3)cc2)[C@H]1CNCC1CCC1	·	9.8	-85.2*
CCCNC(=O)Nc1ccc2c(c1)OC[C@H](C)N(C(=O)c1ccccc1F)C[C@H](C)[C@@H](OC)CN(C)C2=O	·	-6.0	-2.5
Cc1ccc(S(=O)(=O)N(C)C[C@H]2Oc3ccc(NS(=O)(=O)c4ccc(Cl)cc4)cc3CC(=O)N([C@@H](C)CO)C[C@@H]2C)cc1	28.7	11.4	10.2
O=C(C1CCCC1)N1CC(=O)N2[C@@H](CO)[C@H](c3ccc(C#CCc4ccccc4)cc3)[C@@H]2C1	·	54.1	-92.9*
C[C@H]1CN([C@@H](C)CO)C(=O)c2cc(NC(=O)Nc3ccc(C(F)(F)F)cc3)ccc2O[C@@H]1CN(C)Cc1ccc(Cl)c(Cl)c1	83.5	0.8	-32.6
Cc1ccccc1S(=O)(=O)N(C)C[C@@H]1OCc2ccccc2-c2ccccc2C(=O)N([C@@H](C)CO)C[C@@H]1C	94.1	-11.1	-57.3
CCCC(=O)Nc1ccc2c(c1)OC[C@@H](C)N(Cc1cccc(F)c1)C[C@@H](C)[C@H](OC)CN(C)C2=O	90.3	·	-87.5*
CNC[C@@H]1Oc2ccc(NS(=O)(=O)c3cccs3)cc2C(=O)N([C@H](C)CO)C[C@H]1C	32.7	3.6	17.5
SMILES	T cruzi growth	C diff growth	Pf Dd2 growth
O=C(c1cccc(F)c1)N1CCCCN2[C@H](CO)[C@@H](c3ccc(-c4cncnc4)cc3)[C@@H]2C1	40.4	2.6	-32.1
N#C[C@@H]1N[C@H](CO)[C@@H]1c1ccc(C#Cc2ccccc2F)cc1	78.7	12.2	7.4
O=C(Nc1ccc(C(F)(F)F)cc1)N1C[C@@H]2N[C@H](C1)C2c1ccc(-c2ccccc2)cc1 (stereo partly specified)	·	-97.9*	3.0
COc1ccc(CN(C)C[C@H]2Oc3ccc(NC(=O)Nc4ccc(F)cc4)cc3C(=O)N([C@H](C)CO)C[C@@H]2C)cc1	·	-4.4	-4.1
C[C@H](CO)N1C[C@H](C)[C@H](CN(C)S(=O)(=O)c2ccc(Cl)cc2)Oc2ccc(NC(=O)CCCCCC(=O)Nc3ccccc3N)cc2CC1=O	57.7	·	-90.9*
C[C@@H]1CN([C@@H](C)CO)C(=O)c2cc(NC(=O)Nc3ccccc3)ccc2O[C@@H](C)CCCCO[C@H]1CN(C)Cc1ccc(Cl)c(Cl)c1	69.1	·	-74.6
COc1cccc(-c2ccc([C@@H]3[C@@H](CO)N4CCCCN(C(=O)NC(C)C)C[C@H]34)cc2)c1	73.8	-14.5	46.0
CC(C)CC#Cc1cnc2c(c1)C(=O)N([C@H](C)CO)C[C@H](C)[C@H](CN(C)S(C)(=O)=O)O2	23.7	1.2	26.4
CO[C@@H]1CN(C)C(=O)c2ccc(NC(=O)Nc3ccccc3F)cc2OC[C@@H](C)N(CC2CC2)C[C@H]1C	71.7	·	-87.9*
COc1ccc2c3c([nH]c2c1)[C@@H](CO)N(C(=O)c1cccnc1)CC31CN(C(=O)c2cccnc2)C1	·	0.4	28.4
COc1ccc(NC(=O)N(C)C[C@H]2Oc3cc(C#CCN(C)C)ccc3S(=O)(=O)N([C@H](C)CO)C[C@H]2C)cc1	51.9	1.6	4.4
COc1ccc(NC(=O)Nc2cccc3c2O[C@H](CN(C)Cc2ccc(C(=O)Nc4ccccc4N)cc2)[C@@H](C)CN([C@@H](C)CO)C3=O)cc1	105.1	-1.1	-88.2*
C[C@@H]1CN([C@H](C)CO)C(=O)c2cc(NC(=O)Cc3ccccc3)ccc2O[C@@H](C)CCCCO[C@H]1CN(C)Cc1ccc(Cl)c(Cl)c1	91.1	0.7	-83.6*
CCC(=O)N1CC2(CN(Cc3ccc(Cl)cc3)C2)c2c(n(C)c3cc(OC)ccc23)[C@@H]1CO	·	5.5	-65.4
CC(=O)N(C)C[C@H]1Oc2cc(-c3ccncc3)ccc2S(=O)(=O)N([C@@H](C)CO)C[C@H]1C	50.4	-3.3	13.7
CN1c2ccc(-c3cccc(C#N)c3)cc2[C@H]2[C@H](CCN2S(=O)(=O)c2ccccc2F)[C@H]1CO	49.4	-2.1	-95.1*
